Source: PubChem BioAssay
In the library only some 27% were active in any assay of this set; here they are far more common.
CYP2C9 inh – blocks human cytochrome P450 2C9 | inhibition, % at 5 µM | 96,000 tested, 20% active | AID 777 | CYP2C9 Supersomes, luciferin-H conversion, luminescence;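 active = blocking of liver enzyme CYP2C9 beyond about 50% at 5 µM, limit read from the data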
CYP2C19 inhib – human CYP2C19 inhibition | 96,000 tested, 21% active | CYP2C19 Supersomes, luciferin-H EGE luminescence, 30 min | inhibition, % at 5 µM | P33261;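 active = CYP2C19 inhibition above a set limit at 5 µM in the primary screen, cut at about 50% in these data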;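 note: plate controls were negative control wells for no effect and 2.5 mM tranylcypromine positive control for full effect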
CYP2C9 activ – activators of human CYP2C9; activation factor at 5 µM; 96,000 tested, 1.4% active; recombinant CYP2C9, luciferin-H conversion, luminescence; active compounds read high; factor 1 = untreated enzyme, 0 = blocked; P11712;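 active = activation factor of 2 or more for CYP2C9 at a 5 µM dose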;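 note: 0 = sulfaphenazole-blocked wells and 1 = vehicle-only wells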
Cav3 T inh – human Cav3.2 channel inhibition, primary screen; B-score at 10 µM; O95180; Cav3.2-expressing cells, Fluo-4 calcium fluorescence FDSS; active compounds read low; 100,000 tested, 4% active;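 active = single-dose well whose peak fluorescence ratio is a statistical outlier from its plate by either plate-standardised score or position-corrected B-score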
CYP2C19 activ – activators of human cytochrome P450 2C19. activation factor at 5 µM. P33261. AID 1025. recombinant CYP2C19, luciferin-H EGE luminescence; active compounds read high; 0 = fully inhibited enzyme, 1 = untreated enzyme. 96,000 tested, under 10 active;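 active = activation factor of at least 2 at 5 µM in the primary screen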;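 note: 0 = wells with 2.5 mM tranylcypromine and 1 = vehicle-only wells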
Starred values were filed as active, the others as inactive; · = no result shown.

SMILES	CYP2C9 inh	CYP2C19 inhib	CYP2C9 activ	Cav3 T inh	CYP2C19 activ
COC(=O)[C@@H]1C[C@H]2CC[C@H](O)C[C@H]2N1Cc1ccc(Cl)cc1	·	·	·	-1.8	·
CCN(CC)S(=O)(=O)c1ccc(C(=O)OC2CCCCC2CN(C)C)cc1 (centres undefined)	50*	8	0.5	·	0.9
COc1ccccc1[C@@H]1C(c2cccc(C)c2)=NN(c2ccccc2)[C@H]1C(=O)N1CCOC1=O	·	·	·	-0.33	·
CCS(=O)(=O)N1CCN(C(=O)c2ccc(-c3ccccc3)cc2)CC1	-9	-14	1.1	0.1	1.1
O=C(N/N=C/c1ccccc1Br)c1ccc(CSc2cccc3cccnc23)cc1	50*	45	0.5	-5.2*	0.6
COc1ccc(C(=O)NCC(C)(C)SCc2c(C)cc(C)cc2C)cc1	22	50	0.8	-3.3	0.5
O=S(=O)(NC1CC1)c1ccc(S(=O)(=O)N(Cc2ccccn2)C2CCCC2)cc1	71*	62*	0.3	-0.96	0.4
COc1cc(OC)c(-c2nn3c(-c4ccco4)nnc3s2)cc1OC	73*	44	0.3	2.3	0.6
COC(=O)c1ccc(NC(=O)CSCc2ccc(C)cc2)cc1	90*	75*	0.1	-0.29	0.2
O=C(NCCc1ccccc1F)[C@@H]1CSC2c3ccccc3C(=O)N21 (some centres undefined)	30	14	0.7	-8.2*	0.9
Cc1ccc(S(=O)(=O)Oc2ccc3c(c2)O/C(=C\c2cccnc2)C3=O)cc1	91*	72*	0.1	-1.7	0.3
COC(=O)COc1ccc(S(=O)(=O)Nc2ccc3c(c2)OCO3)cc1	93*	99*	0.1	0.1	0
O=C(Cn1nc(Cc2cccnc2)c2ccccc2c1=O)NCc1ccc(F)cc1	83*	58*	0.2	0.09	0.4
CCOC(=O)C1=C(C)NC(C)=C(C(=O)OCC)C1c1cc2ccc(C)cc2[nH]c1=O	54*	25	0.5	-5.1*	0.7
Cc1cccc(N(CC(=O)NCc2ccc3c(c2)OCO3)C(=O)CCC(=O)Nc2ccccn2)c1	28	61*	0.7	·	0.4
CCN1C(=O)c2ccc(C(=O)NCc3ccc4c(c3)OCO4)cc2C1=O	·	·	·	-0.7	·
COc1ccc2[nH]c(C)c(CCN(Cc3cccs3)C(=S)Nc3ccccc3)c2c1	86*	50*	0.1	-2.7	0.5
CCN1C(=O)c2ccccc2S(=O)(=O)c2ccc(C(=O)NCc3cccnc3)cc21	98*	58*	0	-0.42	0.4
COC(=O)Cc1cc(OC)c(OC)cc1Cc1cc(OC)c(OC)cc1CC(=O)OC	25	88*	0.8	-0.074	0.1
Clc1ccc(-n2nnnc2SCc2c(-c3ccccc3)nc3sccn23)cc1	89*	25	0.1	-4.7	0.8
CCC(C)NC(=O)C1(C)CCC(=O)N1Cc1ccccc1OC (centres undefined)	-23	1	1.2	-0.057	1
Cc1ccc(C=NCc2ccncc2)c(O)c1	72*	76*	0.3	-0.013	0.2
CCC(c1nnnn1Cc1ccco1)N(Cc1cc2cc(C)cc(C)c2[nH]c1=O)CC1CCCO1 (centres undefined)	79*	74*	0.2	-3.1	0.3
CCC(C)(C)NC(=O)C(c1ccc(F)cc1)N(Cc1ccco1)C(=O)CCC(=O)Nc1ccccn1 (centres undefined)	7	8	0.9	-8.8*	0.9
COC(=O)C(O)(NC(=O)NC(C)=O)C(F)(F)F (centres undefined)	0	1	1	0.34	1
SMILES	CYP2C9 inh	CYP2C19 inhib	CYP2C9 activ	Cav3 T inh	CYP2C19 activ
Cc1ccc(NC(=O)Cn2c(/C=C/c3ccccc3)nc3ccccc32)cc1C	100*	85*	0	·	0.2
Cc1ccc2nc(-c3ccccc3)cc(C(=O)N3CCc4ccccc4C3)c2c1	33	20	0.7	·	0.8
O=C(Nc1cccc2ncccc12)C12CC3CC(CC(C3)C1)C2	-24	-1	1.2	0.79	1
O=C(Nc1ccccc1)OCCOc1ccccc1	29	85*	0.7	-2.7	0.2
Cc1ccc(-n2nnnc2SCC(=O)Nc2ccc3c(c2)OCCO3)cc1C	·	·	·	1.5	·
CCn1c(Cn2nnc(-c3ccccc3)n2)nnc1SCc1ccc(Cl)c(Cl)c1	38	15	0.6	-4.2	0.9
O=C(CCc1nc(-c2ccccc2)c(-c2ccccc2)o1)OCc1ccc(Cl)cc1	29	4	0.7	-4.3*	1
O=C(CCC1COc2ccccc2O1)NCc1ccco1 (centres undefined)	19	17	0.8	0.83	0.8
C=CCn1c(COc2ccc(CC)cc2)nnc1SC/C(O)=C(\C#N)c1nc2ccccc2[nH]1	42	12	0.6	0.12	0.9
